# GDH-TPI counter: GDH-TPI coupled enzyme inhibition counter-screen. GDH-TPI coupled enzyme counterscreen, NADH absorbance. inhibition, % at 4.8 µM. actives 1.2% (n = 360,000). AID 588335; in the data active means inhibition above about 30%;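 further: 0% = DMSO wells and 100% = wells lacking the enzyme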
# PrPC surface inh: inhibitors of human cell surface prion protein PrPC; P04156; TR-FRET read-out; inhibition, % at 13.8 µM; actives 0.43% (n = 370,000); in the data active means inhibition above about 24%; further: 0% = median of the test wells and 100% = reference compound wells
# Yp Topo-I inh: blocks Yersinia pestis topoisomerase I activity | AID 504884 | activity, % at 10 µM | actives 0.064% (n = 360,000) | Y. pestis Topo-I cleavage product accumulation, plate reader; in the data active means activity above about 50%, passing the limit was not always enough
# Mtb hypoxia inh: inhibitors of hypoxia-regulated fluorescent reporter in Mycobacterium tuberculosis; fluorescence inhibition, % (test concentration not listed); M. tuberculosis hypoxia-regulated fluorescent reporter, fluorescence; actives 0.1% (n = 300,000); in the data active means fluorescence inhibition mostly above about 23%, no sharp cut-off; inactive means mostly below about 17%
# FBA Mtb inh: inhibitors of M. tuberculosis fructose-bisphosphate aldolase | inhibition, % at 1 µM | P9WQA3 | actives 2.3% (n = 360,000) | AID 588726 | purified M. tuberculosis FBA, fluorescence read-out; in the data active means inhibition above about 27%;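 further: 0% = vehicle and 100% = reference inhibitor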
# Target sequence (P9WQA3 whole entry, looked up): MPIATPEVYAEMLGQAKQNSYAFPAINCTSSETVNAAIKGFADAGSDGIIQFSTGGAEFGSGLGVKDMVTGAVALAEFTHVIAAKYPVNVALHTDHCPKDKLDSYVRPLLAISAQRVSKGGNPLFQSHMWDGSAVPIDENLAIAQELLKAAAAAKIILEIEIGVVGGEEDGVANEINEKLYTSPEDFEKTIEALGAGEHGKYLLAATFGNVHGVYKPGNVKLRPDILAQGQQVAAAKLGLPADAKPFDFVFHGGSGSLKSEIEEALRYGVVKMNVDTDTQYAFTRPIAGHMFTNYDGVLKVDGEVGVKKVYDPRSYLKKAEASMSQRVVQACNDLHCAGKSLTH
# PrP UTR inh: suppresses PrP 5' UTR mRNA reporter expression; cell-based PrP 5' UTR mRNA reporter, plate reader; inhibition, % (test concentration not listed); actives 0.35% (n = 340,000); in the data active means inhibition above about 52%; further: 0 = median of the neutral control wells
# * marks the source's active call; other numbers are inactive results; . = not tested or not shown; + = active, no number. A selection: hits, their analogues and other compounds. The true share with any hit is near 3.8%.
SMILES,GDH-TPI counter,PrPC surface inh,Yp Topo-I inh,Mtb hypoxia inh,FBA Mtb inh,PrP UTR inh
O=C1C2CCCN2C(=S)N1C1CCCCC1 (stereo not drawn),-3.0,0.0,-1.3,3.5,3.2,-4.9
O=C1C2C(C=Cc3ccccc3)N3C(=O)CN(CCO)C(=O)[C@@]3(Cc3ccccc3)C2C(=O)N1c1ccccc1 (stereo partly drawn),.,.,.,7.8,.,.
Cc1ccc(S(=O)(=O)N2C(c3cccs3)CC=C(C(=O)O)C2c2ccccc2F)cc1 (stereo not drawn),.,.,.,2.2,.,.
N/C(=N\OC(=O)c1ccccc1Cl)c1ccncc1,-2.4,-8.3,3.6,6.9,-1.9,-78.8
CN(C)C=C1C(=O)c2ccccc2C1=O,8.7,-9.2,7.5,.,2.8,-12.0
Cc1ccc(OCCCC(=O)Nc2ccc(S(=O)(=O)N3CCOCC3)cc2)cc1,-2.1,6.6,20.7,30.4*,0.9,-21.5
O=C(N/N=C\C=C\c1ccco1)c1cncc(Br)c1,33.7*,2.2,-5.5,.,-1.5,-24.9
O=C1c2ccccc2NC(c2ccc(O)cc2)N1c1ccccc1 (stereo not drawn),6.2,-6.9,-1.6,6.2,14.6,-30.5
COc1ccc(CN(C)C(=O)c2cccc(S(=O)(=O)N3CCCc4ccccc43)c2)c(OC)c1OC,-0.4,6.8,30.4,27.7*,-2.0,-12.3
CCOC(=O)/C(C#N)=C1/C=CN(C)C=N1,50.3*,-5.6,-4.9,2.3,-3.4,-23.4
O=C1NC(=O)C(=Cc2ccco2)S1,38.4*,-4.3,9.9,-2.2,0.6,-13.1
O=C(C1=CC(c2ccccc2)CC(OCc2ccc(CO)cc2)O1)N1CCN(Cc2ccc3c(c2)OCO3)CC1 (stereo not drawn),.,.,.,6.2,.,.
C(=C\CSc1nnnn1-c1ccccc1)/CSc1nnnn1-c1ccccc1,-15.2,-4.8,60.2*,10.3,1.5,-18.2
O=Cc1c(N2CCSCC2)nc2ccccn2c1=O,-5.4,4.8,4.0,40.2*,2.0,-8.2
CN(C)c1ccc(/C=N/NC(=O)c2ccn(C)n2)cc1,33.1*,-12.7,-11.7,.,-3.0,-39.0
Cc1cc(C(=O)Nc2nc(C)c(C(=O)N(C)C)s2)ccc1[N+](=O)[O-],7.7,-17.4,-0.4,-2.4,-2.2,-62.0
CC(C)(C)OC(=O)NC(CO)c1cn(C(Cc2cc3ccccc3[nH]2)C(=O)N2CCN(C(=O)OC(C)(C)C)CC2)nn1 (stereo not drawn),.,.,.,-2.7,.,.
CS(=O)(=O)c1sc2nc(-c3cccs3)cc(-c3ccccc3)c2c1N,31.4*,0.9,-6.2,15.3,15.1,2.5
NS(=O)(=O)c1ccc(NC(=O)c2ccc(Cl)c(S(=O)(=O)NCc3ccco3)c2)cc1,3.0,-5.5,-4.5,22.2*,0.9,-16.0
Cc1cc(=O)oc2c(CN3CCN(CCO)CC3)c(O)ccc12,11.4,-9.3,-3.2,-9.0,+,-0.6
CCOC(=O)CN1C(=O)/C(=C/c2cccc(Br)c2)Oc2ccccc21,-0.7,-5.0,1.3,5.3,6.3,-10.7
Cc1cc(C(=O)NN=C/C=C/c2cccc([N+](=O)[O-])c2)n[nH]1,.,.,.,-5.7,.,.
O=C(O)CC/C(=N\Nc1ccc(S(=O)(=O)N2CCCC2)cc1[N+](=O)[O-])c1cccs1,25.3,-24.7,-8.8,.,-6.3,-10.5
CCS(=O)(=O)NCCc1cc2cc(C)c(C)cc2[nH]c1=O,31.1*,6.5,-7.2,.,4.0,-25.4
CCOc1ccccc1C(=O)N[C@H](C(=O)Nc1nc2c(s1)CCCC2)C(C)C,-1.9,-7.1,20.2,-13.9,-5.1,-24.3
SMILES,GDH-TPI counter,PrPC surface inh,Yp Topo-I inh,Mtb hypoxia inh,FBA Mtb inh,PrP UTR inh
CN1CCCC1CCNc1ccc2c(=O)c3ccccc3oc2c1 (stereo not drawn),30.7*,2.4,-4.2,7.1,+,-54.0
COc1ccccc1-c1nnc2n1N=C(c1ccc3c(c1)OCO3)CS2,.,13.3,.,.,.,.
CC(OC(=O)c1[nH]cnc1C(=O)NCc1ccc(CNC(=O)OC(C)(C)C)cc1)c1ccccc1 (stereo not drawn),.,.,.,-10.0,.,.
COc1ccc(C2CC(c3ccccc3Cl)=NN2c2ccc(S(N)(=O)=O)cc2)cc1 (stereo not drawn),2.7,-4.0,35.6,2.4,173.8*,-15.6
CC(C)(C)OC(=O)CC1CC=CCC(CC(=O)N(CCO)Cc2ccccc2)C(=O)NCC(c2ccccc2)OC1=O (stereo not drawn),.,.,.,5.2,.,.
COc1ccc(S(=O)(=O)N(C)c2nc3ccccc3n3c(CC(C)C)nnc23)cc1,11.8,3.7,-7.2,-7.6,56.0*,5.5
Cc1csc(Nc2nc(N)c(C(=O)Nc3ccccc3)o2)n1,34.9*,5.2,-17.1,-1.9,-0.6,-51.6
O=C(NN=CC1CC2C=CC1C2)c1ccccc1O (stereo not drawn),.,.,.,0.8,.,.
BrC(/C=N/N1CCN(Cc2ccccc2)CC1)=C/c1ccccc1,31.0*,5.3,10.2,.,0.1,-6.9
O=C(NCCCN1CCOCC1)C(=O)NN=Cc1ccccc1Cl,.,.,.,7.4,.,.
O=c1ccc2cc(O)c(O)cc2o1,8.8,6.2,-2.4,11.1,115.3*,-26.8
Clc1cccc(Cl)c1/C=C/c1nc2ccccc2[nH]1,15.5,.,-2.8,0.0,138.5*,-201.9
CC(O)/C=C/C1OC(=O)CC1Nc1ccc(C=O)cc1 (stereo not drawn),34.3*,2.0,-6.6,.,0.0,-16.6
COC(=O)C1=CNC=C(C(=O)OC)C1c1ccccc1Cl,8.0,-5.4,1.6,.,+,-23.8
CC(=O)c1c(C)n([O-])c2ccc(C)cc2[n+]1=O,11.0,-6.0,8.4,64.0*,0.7,9.2
CN(N=Cc1ccc(N(C)C)cc1)C1=NS(=O)(=O)c2ccccc21,.,.,.,8.0,.,.
Cc1ccc(Oc2ccc(OCC(=O)NC(CC(C)C)C(=O)O)cc2)cc1 (stereo not drawn),-10.8,3.3,9.6,8.4,2.5,-7.4
O=C(NN=CC1CCCCC1)c1ccccn1,.,.,.,7.3,.,.
COC(=O)/C=C1\S/C(=N/N=C/c2ccc(Cl)cc2)NC1=O,35.2*,3.8,11.9,.,-1.5,-69.4
COC(=O)c1sc(-c2ccc(Cl)cc2)cc1NC(=O)COCC(=O)O,34.7*,-16.2,6.4,-2.7,13.6,-22.9
COC(=O)CN1C(=O)C2C(C3CC3)N3C(=O)CN(CCO)C(=O)[C@@]3(Cc3ccccc3)C2C1=O (stereo partly drawn),.,.,.,5.2,.,.
O=C(NNc1ccccn1)C(c1ccccc1)c1ccccc1,1.6,-5.4,1.2,4.7,11.1,-8.7
O=S1(=O)N=C(Nc2nc3c(s2)CCCC3)c2ccccc21,35.8*,-2.3,-1.0,.,1.0,-53.0
CCOC(=O)/C(C#N)=C/C=C1\C=Cc2ccccc2N1CC,1.3,-39.1,10.7,43.1*,-23.8,-26.6
O=C(CCN1c2ccccc2Sc2ccccc21)OCC(=O)N1CCN(C(=O)c2ccco2)CC1,10.4,6.5,52.3*,.,0.8,-11.8
CCOc1ccc(-n2c(N)c(C(=O)NCc3ccco3)c3nc4ccccc4nc32)cc1,18.1,.,13.0,-1.9,52.2*,-6.4
COc1ccc(/C=C2\SC(=O)N(CCC(=O)N3CCN(C)CC3)C2=O)cc1,40.6*,-12.3,2.1,0.2,-1.3,-1.2
Cc1ccccc1-n1c(O)c(C=Nc2ccc(N(C)C)cc2)c(=O)[nH]c1=O,43.4*,-7.7,-5.5,12.5,-9.3,-19.7
